In publication PMC4552634, “A New Set of Chemical Starting Points with Plasmodium falciparum Transmission-Blocking Potential for Antimalarial Drug Discovery” (PLoS ONE, 2015):
Screen size: about 13,000 compounds; about 3,200 (25%) showed an effect of 50% or more. This is one part of the list.

Tested on: P. falciparum stage V gametocytes
Design: BacTiter-Glo ATP luminescence viability of purified stage V gametocytes in 384-well plates, per cent inhibition versus DMSO
Conditions: 48 h, 5 µM; inhibitor

| Compound | % Inhibition [%] |
| --- | --- |
| N[C@@H](Cc1ccc(O)cc1)C(=O)NC(c1ccccc1)c1c(O)ccc2ccccc12 (stereo partly shown) [TCMDC-141232] | 9.479 |
| CC(C)Cc1c(O)nc(SCCN2CCOCC2)[nH]c1=O [TCMDC-125767] | 17.13 |
| Fc1ccc(CNc2nc(-c3ccc(F)c(C(F)(F)F)c3)n(-c3cccc(C(F)(F)F)c3)n2)cc1 [TCMDC-133543] | -1.205 |
| CCc1cn(CCOC)c2ccc(C(=O)N[C@@H](Cc3ccccc3)[C@H](O)CNC(C)(C)CCCC(C)C)cc12 [TCMDC-135259] | 69.62 |
| CN1CCN(CCNc2c3ccccc3nc3c2ccc2ccccc23)CC1 [TCMDC-137723] | 92.22 |
| O=C(NCCNc1nc(NCCNC(=O)Nc2ccccc2)c2ccc(=O)n(-c3c(F)cccc3F)c2n1)Nc1ccccc1 [TCMDC-136645] | 74.46 |
| CCCCN1CCCN(Cc2cccc(NC(=O)c3ccc(-c4ccccc4)cc3)c2)CC1 [TCMDC-141844] | -70.1 |
| O=C(Nc1cccnc1)c1cc(C(=O)Nc2cccnc2)cc([N+](=O)[O-])c1 [TCMDC-125067] | -34.07 |
| Oc1ccc(CCNCCCCCCNCCCc2ccc(Cl)cc2)cc1O [TCMDC-131264] | 107.9 |
| N#Cc1ccc(N2CCN(C(=O)c3cccc(-c4noc(C(F)(F)F)n4)c3)CC2)nc1 [TCMDC-132424] | 8.571 |
| Cc1cc(NCCC(=O)NCCOc2ccccc2)nc(NCCOc2ccccc2)n1 [TCMDC-134877] | 53.53 |
| COc1ccc(-c2ccccc2CNc2nc(NCCc3ccc(O)cc3)nc(N3CCNCC3)n2)cc1 [TCMDC-133785] | 16.29 |
| COc1cc(Cc2cnc(N)nc2N)cc(OCCCc2cc(OCc3ccccc3)no2)c1OC [TCMDC-138084] | 0.05649 |
| O=C(/C=C/c1ccc2ccccc2c1)NC1CCC(CN2CCC(c3c[nH]c4ccccc34)CC2)CC1 (stereo not shown) [TCMDC-139707] | 26.41 |
| COc1ccc(C(=O)CCC(=O)N(Cc2ccc(-c3ccc(CNCCc4ccc(S(C)(=O)=O)cc4)cn3)cc2)C2CC3CCC2C3)cc1F (stereo not drawn) [TCMDC-141515] | -37.66 |
| CCN(C(=O)CSc1cc(C)c2cc(C)cc(C)c2n1)C1CCS(=O)(=O)C1 (stereo not shown) [TCMDC-123568] | -6.938 |
| CN1CCCC(CN2CCN(Cc3cccc(-c4ccc(-c5nc6ccccc6[nH]5)s4)c3)CC2)C1.O=C(O)C(F)(F)F (stereo not shown) [TCMDC-133904] | 49.15 |
| O=C(NCCCN1CCC(N2CCCCC2)CC1)c1ccc(N2CCOc3ccccc32)s1 [TCMDC-125271] | 84.69 |
| COc1ccc(-c2ccc(CN(C)C3CCC(NC(=O)c4cc5ccccc5[nH]4)CC3)cc2)cn1 (stereo not shown) [TCMDC-132893] | 48.26 |
